Results published in PubChem BioAssay (NCI).
This is part of a sample that, as a whole, favours compounds with a hit. Of some 79,000 tested, about 15% had one in any assay. Activity calls are given as the source filed them. Rule as the data show it: active = growth inhibition above about 70%; inactive = the rest.

Legend:
[1] = NCI Yeast Anticancer Drug Screen. Data for the rad52 strain (AID 147);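 also: 0% = growth of vehicle-treated control cultures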; conditions: S. cerevisiae rad52 mutant growth inhibition, stronger effect = higher value
Method in brief: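 Inhibition of yeast growth, referenced to vehicle controls, was the measured output for a strain with defective DNA damage repair.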

[2] = NCI Yeast Anticancer Drug Screen. Data for the wt1 strain (AID 149);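 also: 0% = growth of vehicle-treated wt1 cultures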; conditions: S. cerevisiae wt1 strain (SPY 50644) growth inhibition, stronger effect = higher value
Method in brief: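 The wt1 strain was treated with compounds, and growth was compared with vehicle-treated cultures to give inhibition.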

[3] = NCI Yeast Anticancer Drug Screen. Data for the rad50EPP+ strain (AID 151);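 also: 0% = growth of vehicle-treated control cultures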; conditions: S. cerevisiae rad50 mutant strain, stronger effect = higher value
Method in brief: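 Genetically defined yeast (rad50EPP+, DNA damage repair alteration) is grown with compound, and inhibition of growth is expressed relative to vehicle-treated controls.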

[4] = NCI Yeast Anticancer Drug Screen. Data for the rad50 strain (AID 155);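 also: 0% = growth of vehicle-only cultures of the same strain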; conditions: S. cerevisiae rad50 strain growth inhibition, stronger effect = higher value
Method in brief: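 Cells are treated with compound, grown, and their growth is then scored against vehicle-only cultures of the same repair-deficient yeast strain.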

[5] = NCI Yeast Anticancer Drug Screen. Data for the mec2-1 strain (AID 157); conditions: S. cerevisiae mec2-1 strain, stronger effect = higher value
Method in brief: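 Each compound was tested on mec2-1 yeast, a strain altered in DNA damage repair or cell cycle control. Growth inhibition is reported relative to vehicle.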

[6] = NCI Yeast Anticancer Drug Screen. Data for the rad14 strain (AID 159);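 also: 0% = growth of vehicle-treated control cultures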; conditions: S. cerevisiae rad14 strain growth inhibition, stronger effect = higher value
Method in brief: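 Readout: yeast growth inhibition, referenced to vehicle-only cultures. Strain bears a defined alteration in DNA damage repair.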

[7] = NCI Yeast Anticancer Drug Screen. Data for the sgs1 mgt1 strain (AID 161);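 also: 0% = growth of cultures given vehicle only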; conditions: S. cerevisiae sgs1 mgt1 strain, stronger effect = higher value
Method in brief: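 Test agents were incubated with a DNA-repair-mutant yeast strain. Growth was then read and compared against vehicle-treated controls.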

[8] = NCI Yeast Anticancer Drug Screen. Data for the CLN2oe strain (AID 163);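 also: 0% = growth of vehicle-only control cultures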; conditions: S. cerevisiae CLN2oe strain, stronger effect = higher value
Method in brief: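 First, the altered yeast strain was treated with each compound; second, its growth was measured; finally, inhibition was derived by comparison with vehicle controls.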

[9] = NCI Yeast Anticancer Drug Screen. Data for the cln2 rad14 strain (AID 165);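 also: 0% = growth equal to vehicle treated cultures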; conditions: S. cerevisiae cln2 rad14 strain, stronger effect = higher value
Method in brief: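 Test compounds were added to cln2 rad14 yeast cultures; inhibition of growth was then determined by comparison with vehicle treatment.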

[10] = NCI Yeast Anticancer Drug Screen. Data for the bub3 strain (AID 167); conditions: S. cerevisiae bub3 mutant strain, stronger effect = higher value
Method in brief: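 Part of a panel of yeast mutants defective in DNA damage repair or cell cycle regulation. Each strain is grown with compound, and inhibition is calculated relative to solvent-treated cultures.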

[11] = NCI Yeast Anticancer Drug Screen. Data for the wt2 strain (AID 169);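 also: 0% = growth of vehicle-treated yeast cultures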; conditions: S. cerevisiae wt2 strain growth inhibition, stronger effect = higher value
Method in brief: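 The panel's yeast strains carry defined changes in DNA repair or cell cycle genes. Each strain is grown with compound, and growth loss is scored relative to vehicle.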

[12] = NCI Yeast Anticancer Drug Screen. Data for the mlh1 strain (AID 171);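 also: 0% = growth of vehicle-treated control cultures of the same strain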; conditions: S. cerevisiae mlh1 strain growth inhibition, stronger effect = higher value
Method in brief: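 Inhibition values reflect reduced yeast growth in the presence of compound, referenced to vehicle controls, using a strain chosen for its alteration in DNA repair or cell cycle control.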

[13] = NCI Yeast Anticancer Drug Screen. Data for the sgs1 strain (AID 173);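 also: 0% = growth of vehicle-only control cultures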; conditions: S. cerevisiae sgs1 mutant, stronger effect = higher value
Method in brief: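 Vehicle-treated cultures served as reference for growth inhibition of a yeast strain altered in DNA damage repair or cell cycle control after compound exposure.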

[14] = NCI Yeast Anticancer Drug Screen. Data for the mlh1 rad18 strain (AID 175); conditions: S. cerevisiae mlh1 rad18 strain growth inhibition, stronger effect = higher value
Method in brief: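 Inhibition values reflect reduced growth of mutant yeast versus vehicle-treated controls following compound exposure; the mutations affect DNA damage repair.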

[15] = NCI Yeast Anticancer Drug Screen. Data for the rad18 strain (AID 177); conditions: S. cerevisiae rad18 mutant growth inhibition, stronger effect = higher value
Method in brief: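 Steps: expose repair-mutant yeast to compound; measure growth; express as inhibition relative to vehicle control.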

[16] = at 5.0 µM (retest, dose inferred, filed as 0.5)
[17] = at 50.0 µM (retest, dose inferred, filed as 5.0)

Measured: growth inhibition

Nc1nc2c(c(=O)[nH]1)NC(CCNc1ccc(C(=O)O)cc1)CN2 (stereo unspecified)
inactive: [1]; at 1.2 µM -2% | [1]; at 3.7 µM 1% | [1]; at 11.0 µM -5% | [1]; at 33.0 µM 2% | [1]; at 100.0 µM -5% | [2]; at 1.2 µM 1% | [2]; at 3.7 µM 1% | [2]; at 11.0 µM 2% | [2]; at 33.0 µM 1% | [2]; at 100.0 µM -1% | [3]; at 1.2 µM -3% | [3]; at 3.7 µM -4% | [3]; at 11.0 µM -3% | [3]; at 33.0 µM -2% | [3]; at 100.0 µM -5% | [4]; at 1.2 µM -3% | [4]; at 3.7 µM 2% | [4]; [16] 14% | [4]; at 11.0 µM -5% | [4]; at 33.0 µM -4% | [4]; [17] 12% | [4]; at 50.0 µM -12.1% | [4]; at 100.0 µM -1% | [5]; at 1.2 µM -1% | [5]; at 3.7 µM 2% | [5]; [16] 7% | [5]; at 11.0 µM 4% | [5]; at 33.0 µM 2% | [5]; [17] 18% | [5]; at 50.0 µM -35.5% | [5]; at 100.0 µM -13% | [6]; at 1.2 µM 0% | [6]; at 3.7 µM -6% | [6]; at 11.0 µM 2% | [6]; at 33.0 µM 3% | [6]; at 100.0 µM 6% | [7]; [16] 11% | [7]; [17] -2% | [7]; at 50.0 µM -0.75% | [8]; at 1.2 µM -2% | [8]; at 3.7 µM -3% | [8]; at 11.0 µM -3% | [8]; at 33.0 µM 1% | [8]; at 100.0 µM 2% | [9]; [16] 31% | [9]; [17] 39% | [9]; at 50.0 µM 2.45% | [10]; at 1.2 µM 2% | [10]; at 3.7 µM 2% | [10]; [16] -13% | [10]; at 11.0 µM 0% | [10]; at 33.0 µM -1% | [10]; [17] 6% | [10]; at 50.0 µM 6.15% | [10]; at 100.0 µM 24% | [11]; at 1.2 µM 0% | [11]; at 3.7 µM 2% | [11]; at 11.0 µM 1% | [11]; at 33.0 µM 0% | [11]; at 100.0 µM 3% | [12]; at 1.2 µM 0% | [12]; at 3.7 µM -1% | [12]; at 11.0 µM 0% | [12]; at 33.0 µM 0% | [12]; at 100.0 µM 15% | [13]; at 1.2 µM -2% | [13]; at 3.7 µM -3% | [13]; at 11.0 µM -4% | [13]; at 33.0 µM -6% | [13]; at 100.0 µM -3% | [14]; [16] 8% | [14]; [17] 28% | [14]; at 50.0 µM 4.25% | [15]; at 1.2 µM -3% | [15]; at 3.7 µM -5% | [15]; at 11.0 µM -10% | [15]; at 33.0 µM -22% | [15]; at 100.0 µM -29%

CCC(c1ccc(O)cc1)C(CC)c1ccc(OCCN)cc1 (stereo unspecified)
inactive: [1]; at 1.2 µM -5% | [1]; at 3.7 µM 0% | [1]; at 11.0 µM 0% | [1]; at 33.0 µM 11% | [2]; at 1.2 µM -4% | [2]; at 3.7 µM -4% | [2]; at 11.0 µM -8% | [2]; at 33.0 µM -8% | [2]; at 100.0 µM 27% | [3]; at 1.2 µM -3% | [3]; at 3.7 µM 1% | [3]; at 11.0 µM 12% | [3]; at 33.0 µM 1% | [3]; at 100.0 µM 10% | [4]; at 1.2 µM 0% | [4]; at 3.7 µM -1% | [4]; [16] 18% | [4]; at 11.0 µM 3% | [4]; at 33.0 µM 27% | [4]; [17] 69% | [4]; at 50.0 µM 27.9% | [5]; at 1.2 µM -3% | [5]; at 3.7 µM -3% | [5]; [16] -4% | [5]; at 11.0 µM -7% | [5]; at 33.0 µM -4% | [5]; [17] 8% | [5]; at 50.0 µM 6.25% | [5]; at 100.0 µM 64% | [6]; at 1.2 µM -3% | [6]; at 3.7 µM 1% | [6]; at 11.0 µM 3% | [6]; at 33.0 µM 17% | [7]; [16] 0% | [7]; at 50.0 µM 60.1% | [8]; at 1.2 µM -1% | [8]; at 3.7 µM -4% | [8]; at 11.0 µM 5% | [8]; at 33.0 µM 19% | [9]; [16] -2% | [9]; [17] 25% | [9]; at 50.0 µM -1.25% | [10]; at 1.2 µM -2% | [10]; at 3.7 µM -3% | [10]; [16] -19% | [10]; at 11.0 µM -7% | [10]; at 33.0 µM -1% | [10]; [17] 62% | [10]; at 50.0 µM 45.1% | [11]; at 1.2 µM -2% | [11]; at 3.7 µM -9% | [11]; at 11.0 µM 6% | [11]; at 33.0 µM 8% | [12]; at 1.2 µM -3% | [12]; at 3.7 µM -4% | [12]; at 11.0 µM -5% | [12]; at 33.0 µM 12% | [13]; at 1.2 µM -23% | [13]; at 3.7 µM -46% | [13]; at 11.0 µM -18% | [13]; at 33.0 µM 15% | [14]; [16] 12% | [14]; at 50.0 µM 14.6% | [15]; at 1.2 µM -7% | [15]; at 3.7 µM -6% | [15]; at 11.0 µM -6% | [15]; at 33.0 µM 0%
active: [1]; at 100.0 µM 88% | [4]; at 100.0 µM 88% | [6]; at 100.0 µM 98% | [7]; [17] 76% | [8]; at 100.0 µM 83% | [10]; at 100.0 µM 72% | [11]; at 100.0 µM 92% | [12]; at 100.0 µM 91% | [13]; at 100.0 µM 94% | [14]; [17] 87% | [15]; at 100.0 µM 91%
